Bioassay records from PubChem BioAssay.
Tgondii IFNg: blocks Toxoplasma gondii growth in the presence of IFN-gamma; Toxoplasma gondii growth in IFN-gamma-treated host cells; stronger effect = lower value; 69,000 tested, 3.8% active; activity change, negative = inhibition, % (no concentration beside the values); in the data active = activity change below about -70%, passing the limit was not always enough;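 note: host cells are HeLa cells infected with Toxoplasma gondii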
Numbers without * were called inactive; i = inactive; ! = not active in a repeat. Only a selection was taken, and hits are over-represented in it overall.

SMILES	Tgondii IFNg
Cc1ccc(Nc2nc(-c3nnc(-c4ccccc4)o3)nc3ccccc23)cc1	-49.5
Fc1ccc(-n2cc(CCCCN3CCC4(CC3)OCc3ccccc34)c3ccccc32)cc1	-75.9*
CCCC(=O)NC1CC2(CCN(Cc3ccco3)CC2)Oc2ccccc21 (centres undefined)	-2.9
CCOc1cccc(-c2noc(-c3c(O)c4ccc(F)cc4n(C)c3=O)n2)c1	-29.9
Cc1ccc(-c2nc(CCNC(=O)c3cccc(F)c3)cs2)cc1	239.6
Cc1noc(-c2ccccc2OCC(=O)O)n1	61.8
CC(C)N1CCOCC1c1nccc(NCc2cccnc2)n1 (centres undefined)	-30.1
CN1CCCN(Cc2cnc3c(-c4ccccc4)cnn3c2)CC1	11.4
CCOc1ccc(N(Cc2nc(-c3cccc(C)c3)oc2C)S(=O)(=O)c2cccs2)cc1	-43.5
COc1ccc(CNC(=O)C2CCCN(Cc3nc(-c4cccc(C)c4)oc3C)C2)cc1 (centres undefined)	-82.6*
Cc1ccc(S(=O)(=O)N2CCC3(CC2)NCCN=C3NCc2ccc(C(F)(F)F)cc2)cc1C	-64.0
COc1ccc(CNc2nc(C)nc(C)c2Oc2ccc(Cl)cc2Cl)cc1	-8.1
Cc1nc(CN2C(=O)COC3(CCN(Cc4ccco4)CC3)C2C)cs1 (centres undefined)	234.9
CCc1nn(C)c(Cl)c1CN(C)Cc1cnn(-c2ccccc2)c1	8.3
CN1CCN(C(=O)C2(c3ccccc3F)CC2)CC1C(=O)O (centres undefined)	0.6
Cc1nc(C(=O)O)c(-c2ccccc2)s1	32.7
Cn1cc(CN2CCC(C(O)(c3ccccc3)c3ccccc3)CC2)cn1	4.3
COc1cc(/C=C/C2=NNC(=O)CC2)cc(OC)c1OC	-97.4*
COc1cc(C(F)(F)F)cc(C(F)(F)F)c1C(=O)Oc1ccc(Cl)cc1	-95.6*
CCN1c2cc(C)ccc2-n2cccc2C12CCN(C(=O)NCC(=O)OC)CC2	67.1
COc1ccc(-c2nnc(-c3nc(N4CCC5(CC4)OCCO5)c4ccccc4n3)o2)cc1	111.0
CS(=O)(=O)c1ccc(C(=O)Nc2ccccc2Cl)cc1	22.6
COc1ccc(-c2nc(Cn3nnc(C(=O)Nc4ccc(C)cc4Cl)c3C)c(C)o2)c(OC)c1	44.4
COc1ccc(-c2nc3c(s2)CN(C(=O)Nc2cccc(SC)c2)CC3)cc1	-115.8*
COc1ccc(-c2ccc(S(N)(=O)=O)cc2F)c2ccc(C)nc12	-0.6
SMILES	Tgondii IFNg
CCOCC1CN(C(=O)N2CCCC2)Cc2cnn(C)c21 (centres undefined)	4.7
O=C1NC(=Nc2ccc(Cl)cc2)SC1Cc1ccccc1 (centres undefined)	-91.9*
CN(C)CC/C=C1\c2ccccc2Sc2ccc(Cl)cc21	-77.1*!
CCC(C)Nc1nc2nc3ccc(C)cn3c(=O)c2cc1C(=O)NCc1ccco1 (centres undefined)	52.6
Cc1nn(Cc2nc(-c3ccc(NC(=O)c4ccccc4F)cc3)oc2C)c(C)c1C	-69.5
COc1ccc(C(=O)Nc2ccc(-c3nc(Cn4nc(C)cc4C)c(C)o3)cc2)cc1	-91.7*
O=C(Nc1ccc([N+](=O)[O-])cc1Cl)c1cc(Cl)ccc1O	-76.0*!
CCN1c2cc(C)ccc2-n2cccc2C12CCN(C(=O)Nc1ccc(OC)c(OC)c1)CC2	-31.4
CCOc1cc(CCC(=O)Nc2n[nH]c(CC)n2)on1	38.8
Clc1ccc(C(Cn2ccnc2)OCc2csc3c(Cl)cccc23)c(Cl)c1 (centres undefined)	-79.2*
Cc1cc(C)n(Cc2nc(-c3ccc(NC(=O)c4ccc5c(c4)OCO5)cc3)oc2C)n1	-97.9*
CC(C)Cc1ccc(C(=O)C(C)N2CCN(c3ccc(C(F)(F)F)cn3)CC2)cc1 (centres undefined)	-42.7
COCC#Cc1ccc2c(c1)O[C@H](CN(C)C(=O)C1CCOCC1)[C@H](C)CN([C@H](C)CO)S2(=O)=O	64.7
Cc1ccccc1NC(=O)N1CCCC(c2n[nH]c(=O)n2-c2ccccc2)C1 (centres undefined)	-2.0
CO[C@@H]1CCN(S(=O)(=O)N(C)C)C[C@@H]1Cc1cccc(C)c1	-33.2
CCOC(=O)C1CCCN(C(=O)c2nc(-c3ccc(Cl)cc3)n3c2CCCCC3)C1 (centres undefined)	98.9
Cc1ccccc1-c1ccc(C2[C@@H]3CN(S(=O)(=O)Cc4ccccc4)C[C@H]2N3)cc1 (some centres undefined)	-76.5*
CCc1nnc(-c2ccc3ccn(CC(=O)NCc4ccccn4)c3c2)o1	54.8
O=C(NCCc1csc(-c2cccc(F)c2)n1)C(=O)Nc1ccccc1F	-27.0
O=C(Nc1ccc2c3c(cccc13)CC2)c1nc(-n2cnnc2)n[nH]1	-80.4*
CN(C)CCN1C(=O)c2cccc3cc(NC(N)=O)cc(c23)C1=O	-31.8
Cc1ccc(-c2nc(NC(=O)c3cc(C(C)(C)C)nn3C)sc2C)cc1Cl	-78.2*
Cc1cccc(-c2cnc(C)nc2C2CCCN(C(=O)/C=C/c3cc(F)ccc3F)C2)c1 (centres undefined)	-73.4*
c1ccc(-c2nc(-c3ccccc3)n(CC3CCCCC3)n2)cc1	-4.3
COc1ccc(-c2cc(C(=O)Nc3nc(-c4cnn(C)c4)cs3)nn2C)cc1	31.2
SMILES	Tgondii IFNg
CCOc1nc2c(c(C)nn2-c2cccc(C)c2)c(C)c1CCC(=O)NCCc1c[nH]c2ccccc12	-78.9*
CN1C(=O)CCc2cc(NC(=O)Cc3c(F)cccc3Cl)ccc21	19.9
OCC1(O)CCN(Cc2cccc3nonc23)CC1	7.1
O=c1n(Cn2nnc3ccccc32)nc(C(F)(F)F)c2cccn12	70.3
c1ccc(-c2ccc(-c3cn4c(-c5ccoc5)c(-c5ccoc5)nnc4n3)cc2)cc1	-7.0
O=C(NCCc1csc(-c2ccccc2)n1)c1cccs1	246.3
COc1ccccc1CC(=O)N1CCCC1c1cc2nc(C)cc(C(F)(F)F)n2n1 (centres undefined)	-20.9
CCCC(NC(=O)c1cnc(N2CCOCC2)nc1)c1cccs1 (centres undefined)	100.4
C[C@@H]1CN([C@@H](C)CO)C(=O)c2c(c3ccccc3n2C)-c2ccccc2CO[C@H]1CN(C)Cc1cccc(C(F)(F)F)c1	-66.0
Oc1cccc(-c2c3nc(c(-c4cccc(O)c4)c4ccc([nH]4)c(-c4cccc(O)c4)c4nc(c(-c5cccc(O)c5)c5ccc2[nH]5)C=C4)C=C3)c1	9.6
CCOC(=O)CC(NC(=O)N1CCC2(CC1)Nc1cc(OC)ccc1-n1cccc12)c1ccccc1 (centres undefined)	71.1
COc1cc(N2C[C@@H]3COC[C@]3(CC(=O)N(C)C)C2)ncn1	-6.1
O=C(Nc1ccc(-c2nc(-c3ccccc3)co2)cc1)c1ccco1	98.1
Cc1[nH]cnc1-c1nccn1CCCN(C)C	-3.1
Cc1cc(C)cc(S(=O)(=O)N2CCc3nc(-c4ccccc4)sc3C2)c1	-17.4
S=C(Nc1ccc(-c2csnn2)cc1)Nc1ccccc1Cl	133.5
CCOc1cccc(C2c3[nH]c4ccccc4c3CCN2C(=O)c2cccs2)c1 (centres undefined)	i
CCc1oc(C(=O)Nc2ccc(Cn3cncn3)cc2)cc1CN1CCOCC1	19.5
C=CCOCc1nnc2n1CCN(Cc1c(C)noc1C)CC2	4.4
Cc1oc(C2CCN(C(=O)Nc3cccc(Cl)c3)CC2)nc1C(=O)N1CCCC1	1.6
CSc1ccc(C2c3[nH]c4ccccc4c3CCN2C(=O)c2cccnc2)cc1 (centres undefined)	468.1
CC(=O)[C@]1(O)Cc2c(O)c3c(c(O)c2[C@@H](O[C@H]2C[C@H](N)[C@H](O)[C@H](C)O2)C1)C(=O)c1ccccc1C3=O	-66.7
CCOc1ccc(NC(=O)N2CCC3(CC2)NC(=O)c2ccccc2N3CC)cc1	-1.5
Cc1cc(F)ccc1NC(=O)CN1C(=O)CCc2cc(S(=O)(=O)N3CCCCC3)ccc21	20.3
COC(=O)CC(=O)c1cnc2sccn2c1=O	-20.4
Cc1nnc(CN(C)C(=O)CC(c2ccccc2)c2ccco2)o1 (centres undefined)	1.5
Cc1ccc(S(=O)(=O)Nc2ccc3c(c2)CCC(=O)N3C)cc1Cl	-39.3
c1cncc(-c2[nH]c3ncccc3c2CN2CCSCC2)c1	-34.0
O=C(O)c1ccccc1Nc1ccccc1	-13.3
NC(=O)c1ccc(-c2nc(-c3ccc4c(c3)OCO4)c(-c3ccccn3)[nH]2)cc1	-61.6
